# Test results reported in ChEMBL document CHEMBL5308504, “Tm Shift (DSF) assay results for EUbOPEN Chemogenomics Library” (2023).
# Several values for one entry are separate records, joined by “and”; a condition that tells them apart may be missing. Equal values may be shown once. Numbered stars: 1 amine (or outer) side, 2 acyl side, 3 side chain; on linkers, the order of the positions; unused ones are H or OH. Bridge positions count the residues as written; N and C are the ends. Square brackets hold non-standard residues; d marks the D form. Peptide text beside a SMILES is read from it. I, II: the chains in the order shown. Hexamethylenediamine = C(CCCN[*:2])CCN[*:1]; Dip = N[C@H](C(=O)O)C(c1ccccc1)c1ccccc1; Chg = N[C@H](C(=O)O)C1CCCCC1; NMeA = CN[C@@H](C)C(=O)O
# What was measured:
# [1] = molecular target: Bromodomain-containing protein 4 (Homo sapiens) (UniProt O60885); conditions: Compound concentration 20.0 uM, Protein concentration 2.0 uM, Result type QC Liability
# [2] = molecular target: T1, Transcription intermediary factor 1-alpha (Homo sapiens) (UniProt O15164); conditions: Compound concentration 20.0 uM, Protein concentration 2.0 uM, Result type QC Liability
# T1 sequence (whole entry): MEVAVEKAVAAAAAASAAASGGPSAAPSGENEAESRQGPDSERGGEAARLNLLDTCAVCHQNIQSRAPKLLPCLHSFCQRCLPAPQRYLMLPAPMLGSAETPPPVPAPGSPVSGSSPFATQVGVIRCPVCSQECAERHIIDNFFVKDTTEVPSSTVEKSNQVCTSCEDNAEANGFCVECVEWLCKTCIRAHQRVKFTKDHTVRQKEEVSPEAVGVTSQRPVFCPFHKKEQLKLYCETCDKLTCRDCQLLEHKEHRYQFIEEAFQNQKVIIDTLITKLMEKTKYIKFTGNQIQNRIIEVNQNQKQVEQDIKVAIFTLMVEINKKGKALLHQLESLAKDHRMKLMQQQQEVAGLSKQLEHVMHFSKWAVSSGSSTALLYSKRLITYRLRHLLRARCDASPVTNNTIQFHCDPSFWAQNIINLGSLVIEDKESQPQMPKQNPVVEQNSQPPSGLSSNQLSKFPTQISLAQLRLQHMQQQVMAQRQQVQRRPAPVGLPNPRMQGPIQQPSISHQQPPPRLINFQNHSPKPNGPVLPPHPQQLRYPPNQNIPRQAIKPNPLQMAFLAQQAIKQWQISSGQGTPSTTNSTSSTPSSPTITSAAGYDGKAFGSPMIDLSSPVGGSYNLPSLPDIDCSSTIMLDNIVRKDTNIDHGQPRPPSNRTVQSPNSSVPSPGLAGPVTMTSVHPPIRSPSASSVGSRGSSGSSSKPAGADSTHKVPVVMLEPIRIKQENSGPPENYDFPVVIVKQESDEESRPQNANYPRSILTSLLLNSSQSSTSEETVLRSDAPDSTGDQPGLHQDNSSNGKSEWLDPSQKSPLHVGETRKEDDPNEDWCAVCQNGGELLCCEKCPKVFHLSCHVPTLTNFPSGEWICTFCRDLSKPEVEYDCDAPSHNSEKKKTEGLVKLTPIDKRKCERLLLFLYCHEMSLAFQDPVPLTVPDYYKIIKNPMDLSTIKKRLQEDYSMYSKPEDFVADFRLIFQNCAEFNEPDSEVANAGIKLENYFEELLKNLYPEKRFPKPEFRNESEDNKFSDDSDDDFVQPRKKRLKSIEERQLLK
SMILES,ΔTm [1],ΔTm [2]
COc1cc(-c2cc3ncccc3c(O[C@H](C)[C@H]3CNC(=O)C3)n2)cc(OC)c1OC,-1.66 °C and 1.15 °C,0.28 °C and -2.67 °C
Oc1c(CN2CCCC2)cc(COCc2ccccc2)c2cccnc12,-2.69 °C,-4.08 °C
Cc1c(CCC(=O)O)cccc1NC(=O)[C@@H](c1ccc(-c2cncc(Cl)c2)c(F)c1)C1CCCC1,0.73 °C,0.32 °C
Nc1ncc2c(n1)-c1c([nH]c3ccc(C4=CCOCC4)cc13)CCC2,-0.2 °C,0.27 °C
CCCCCCCN(CCc1ccc(SC(C)(C)C(=O)O)cc1)C(=O)Nc1ccc(F)cc1F,-1.9 °C,-3.36 °C
Cc1cccc(-c2nn3c(c2-c2ccnc4ccc(C(N)=O)cc24)CCC3)n1,-2.31 °C,-2.8 °C
C[C@@H]1CC(=O)N(C2CC2)N=C1c1ccc(NC(=O)N2Cc3ccncc3C2)cc1,-0.04 °C,0.48 °C
O=C(O)CCC/C=C\C[C@@H]1[C@@H](/C=C/[C@@H](O)COc2cccc(C(F)(F)F)c2)[C@H](O)C[C@@H]1O,-0.49 °C,-0.79 °C
Cc1cc2ncnn2cc1Nc1ncc2c(n1)n(C1CCOCC1)c(=O)n2C,-1.59 °C,-4.66 °C
CC1CCN(C(=O)[C@H](CCn2cccc2C#N)NS(=O)(=O)c2cccc3[nH]ccc23)CC1,0.4 °C,0.4 °C
CC(C)(O)[C@H]1CC[C@H](Nc2ccc3ncc(-c4cccc(C(F)(F)F)c4)n3n2)CC1,-0.97 °C,-1.82 °C
CNc1[nH]c(Nc2ccc(C(=O)N3CCOCC3)cc2OC)nc2ncc(Cl)c1-2,-0.77 °C,-2.36 °C
CC#CC(=O)N1CCN(c2nc(-c3ccc(Oc4ccccc4)cc3)c(C(N)=O)s2)CC1,-3.96 °C,-3.1 °C
CCCCc1oc2ccccc2c1C(=O)c1cc(I)c(OCCN(CC)CC)c(I)c1,-4.02 °C,-4.38 °C
Cc1ncc(C(=O)Nc2cc(C(C)(C)C)on2)cc1-n1cc(-c2cnn(C)c2C)nn1,-3.35 °C,-3.56 °C
Cn1cc(-c2ccc(N(C(=O)NCc3ccccc3)[C@H]3CC[C@H](Nc4ccc(C#N)cn4)CC3)cc2)ccc1=O,-0.82 °C,-1.6 °C

SMILES,ΔTm [1],ΔTm [2]
NCc1ccc(OCCCc2sc(-c3ccc4c(c3)/C(=N/Nc3nc5ccccc5s3)CCC4)nc2C(=O)O)cc1,-11 °C,-0.58 °C
N#C/C(=C\c1ccc(O)c(O)c1)C(=O)OCCc1cccs1,-0.61 °C,0.49 °C
CCOC(=O)Nc1ccc2c(c1)N(C(=O)CN(CC)CC)c1ccccc1CC2,-1.53 °C,-1.69 °C
COc1cc2nc(C)nc(N[C@H](C)c3cc(N)cc(C(F)(F)F)c3)c2cc1O[C@H]1CCOC1,0 °C,0.8 °C
CC1(C)CCC(CN2CCN(c3ccc(C(=O)NS(=O)(=O)c4ccc(NCC5CCOCC5)c([N+](=O)[O-])c4)c(Oc4cnc5[nH]ccc5c4)c3)CC2)=C(c2ccc(Cl)cc2)C1,-1.82 °C,-1.45 °C
NC(=O)c1sc2nc(N3CCC(NC[C@H](O)c4ccccn4)CC3)cc(C(F)(F)F)c2c1N,-3.3 °C,-3.39 °C
CC(C)(C)OC(=O)CN(Cc1ccc(Cl)cc1)Cc1ccc([N+](=O)[O-])s1,-2.44 °C,-2.89 °C
CN[C@@H](C)C(=O)N[C@H](C(=O)N1CCC[C@H]1C(=O)N[C@H](C(=O)NCCCCCCNC(=O)[C@@H](NC(=O)[C@@H]1CCCN1C(=O)[C@@H](NC(=O)[C@H](C)NC)C1CCCCC1)C(c1ccccc1)c1ccccc1)C(c1ccccc1)c1ccccc1)C1CCCCC1 (I: H-[NMeA][Chg]P[Dip] / II: H-[NMeA][Chg]P[Dip]; linker I:C-II:C via Hexamethylenediamine),-4.77 °C,-4.59 °C
O=C(N[C@H]1CCC[C@H](CO)C1)C1CCN(c2nc3cc(Cl)c(-c4ccc(Cl)cc4)cc3o2)CC1,-3.15 °C,1.95 °C
Cn1cc(-c2ccc(-c3cncc(Cl)c3N3CCC4(CCNC4=O)CC3)cc2)cn1,0.07 °C,-2 °C
Clc1ccccc1C(c1ccccc1)(c1ccccc1)n1ccnc1,-5.6 °C,-5.38 °C
COc1ccc(CSc2nnc(-c3ccc4ncsc4c3)o2)cc1C(F)(F)F,-5.83 °C,-2.33 °C
CC[C@H](CC(=O)O)n1c(=O)c2ncccc2n(Cc2cn(C)c3cc(C)cc(C)c23)c1=O,-1.38 °C and -3.06 °C,0.26 °C and -1.81 °C
COc1nc2ccc([C@@](O)(c3ccccc3)C3CCN(C(C)=O)CC3)cc2c(Cl)c1Cc1ccc(-n2cccn2)cc1,-3.41 °C,-0.87 °C
Cc1cc(OCc2nc3ccccc3s2)ccc1NC(=O)Nc1ccc(Cl)c(Cl)c1,0.28 °C,-0.82 °C
